Experiment [1] in a line: NCI Yeast Anticancer Drug Screen. Data for the rad50 strain (AID 155).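 Further: 0% = growth of vehicle-only cultures of the same strain.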 To be noted: S. cerevisiae rad50 strain growth inhibition; at 50.0 µM; active compounds read high. Put shortly: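 Yeast carrying a defined DNA repair defect were exposed to test compounds, and growth was compared with vehicle-treated controls to give percent inhibition.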
The nature of experiment [2]: NCI Yeast Anticancer Drug Screen. Data for the mec2-1 strain (AID 157). To be noted: S. cerevisiae mec2-1 strain, at 50.0 µM, active compounds read high. Summed up: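 Mutant yeast (mec2-1) grown with compound; growth inhibition relative to vehicle control reported.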
Experiment [3] can be described thus: NCI Yeast Anticancer Drug Screen. Data for the sgs1 mgt1 strain (AID 161).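 Further: 0% = growth of cultures given vehicle only.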 The conditions noted are these: S. cerevisiae sgs1 mgt1 strain, at 50.0 µM, active compounds read high. Put shortly: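 This yeast growth screen uses a strain with defined DNA-repair lesions; compound-treated growth is compared with vehicle-treated growth.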
Experiment [4] is described as follows: NCI Yeast Anticancer Drug Screen. Data for the cln2 rad14 strain (AID 165).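 Further: 0% = growth equal to vehicle treated cultures.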 To be noted: S. cerevisiae cln2 rad14 strain, at 50.0 µM, active compounds read high. Summed up:
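Readout is yeast growth inhibition versus vehicle-treated controls, using a strain with cln2 and rad14 alterations exposed to compound.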

Experiment [5] in a line: NCI Yeast Anticancer Drug Screen. Data for the bub3 strain (AID 167). The conditions noted are these: S. cerevisiae bub3 mutant strain, at 50.0 µM, active compounds read high. Put shortly:
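Compounds were applied to a genetically altered yeast strain carrying a cell-cycle control defect. Growth inhibition was scored against vehicle-treated controls.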

The nature of experiment [6]: NCI Yeast Anticancer Drug Screen. Data for the mlh1 rad18 strain (AID 175). To be noted: S. cerevisiae mlh1 rad18 strain growth inhibition; at 50.0 µM; active compounds read high. Summed up: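 Genetically defined yeast (DNA repair-deficient) exposed to compounds; growth inhibition determined relative to vehicle.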

Each structure is given as a SMILES string. Compounds without any hit were thinned out: in the full panel of roughly 79,000, 15% have a hit. Unmarked numbers belong to inactive results. The source made the active and inactive calls. No stated cut-off is given here; in the data, active means growth inhibition above about 70%; inactive means the rest.

For `CC[C@@H]1C[C@H]2CC3c4[nH]c5ccc(O)cc5c4CCN(C2)C31`, the growth inhibition is 3.4% in experiment [1]; -24.4% in experiment [2]; 23.6% in experiment [3]; 5.35% in experiment [4]; -1.45% in experiment [5]; 5.6% in experiment [6].
Turning to `CN1CN(c2ccccc2)C2(CCN(Cc3csc4ccccc34)CC2)C1=O`, the growth inhibition was -50.9% in experiment [1]; -31.5% in experiment [2]; -47.5% in experiment [3]; -1.3% in experiment [4]; -7.1% in experiment [5]; -20.1% in experiment [6].
Regarding `NC(=O)c1cc(N(CCBr)CCBr)c([N+](=O)[O-])cc1[N+](=O)[O-]`, the growth inhibition in experiment [1] is 17.6%; in experiment [2] it was 1.25%; in experiment [3] it was 17.6%; in experiment [4], 14.2%; in experiment [5], 16.9%; in experiment [6], 9.3%.
On to `C[N+]1(C)C2CCC1CC(OC(=O)C(CO)c1ccccc1)C2` (stereo unspecified), for which the growth inhibition in experiment [1] is 18.7%; in experiment [2], -21.6%; in experiment [3] it was -6%; in experiment [4], -28.4%; in experiment [5], -51.5%; in experiment [6], -5.95%.
As to `COc1ccc2c3c1OC1C(OC)(OC)CC4(C=C2)CN(C)CCC314` (stereo unspecified), the growth inhibition is -31% in experiment [1]; -22.4% in experiment [2]; -20.4% in experiment [3]; -11.4% in experiment [4]; -23.9% in experiment [5]; -11.8% in experiment [6].
As to `CCOC(=O)C1C(C=C(C)C)C1(C)C` (stereo unspecified), the growth inhibition in experiment [1] is -14.3%; in experiment [2], -17.4%; in experiment [3], -8.8%; in experiment [4] it was -10.8%; in experiment [5], -16.6%; in experiment [6], -3.95%.
For `CC(=O)OC(C)(C)/C=C/C(=O)[C@](C)(O)[C@H]1[C@H](O)C[C@@]2(C)[C@@H]3CC=C4[C@@H](C[C@H](O)C(=O)C4(C)C)[C@]3(CO)C(=O)C[C@]12C`, the growth inhibition was 21.1% in experiment [1]; -12.9% in experiment [2]; 15.3% in experiment [3]; -7.8% in experiment [4]; 18.6% in experiment [5]; 18.9% in experiment [6].
With `c1ccc2c3c(ccc2c1)NC1CCCN1C3` (stereo unspecified), the growth inhibition in experiment [1] is 21.8%; in experiment [2] it was 6.65%; in experiment [3], -0.85%; in experiment [4], -38.8%; in experiment [5] it was -8.6%; in experiment [6], 12.2%.
`O=[N+]([O-])c1c(Cl)cc(Cl)c([N+](=O)[O-])c1Cl`: the growth inhibition in experiment [1] was 15.6%; in experiment [2], 5.25%; in experiment [3], 17.1%; in experiment [4] it was 3.9%; in experiment [5], 2.85%; in experiment [6] it was 32.1%.
As for `O=S(=O)(O)C1CCC(O)C2[N-]CCCC21.O=S(=O)(O)C1CCC(O)C2[N-]CCCC21.[Zn+2]` (stereo unspecified), the growth inhibition is 1.75% in experiment [1]; 0.9% in experiment [2]; 6.2% in experiment [3]; 25.8% in experiment [4]; -10.7% in experiment [5]; 5.05% in experiment [6].
`COc1ccc(CCN2CCOCC2)cc1`: the growth inhibition was 31.9% in experiment [1]; 2.15% in experiment [2]; 47.8% in experiment [3]; 9.25% in experiment [4]; 34% in experiment [5]; 34.2% in experiment [6].
Regarding `CCC1c2cc(O)c(OC)cc2CCN1C` (stereo unspecified), the growth inhibition in experiment [1] is -7.7%; in experiment [2] it was -0.9%; in experiment [3] it was 2.45%; in experiment [4], -14.9%; in experiment [5], -7.75%; in experiment [6], -8%.
In the case of `Oc1ccccc1C=NC1CCCCC1.Oc1ccccc1C=NC1CCCCC1.[Ni+2]`, the growth inhibition was 38.6% in experiment [1]; -9.25% in experiment [2]; 28.6% in experiment [3]; -40.8% in experiment [4]; -0.1% in experiment [5]; -15.4% in experiment [6].
As to `O=c1ccn(C2OC(CO)C(O)C2[Se]c2ccccc2)c(=O)[nH]1` (stereo unspecified), the growth inhibition in experiment [1] was 4%; in experiment [2] it was -9.45%; in experiment [3] it was 16.8%; in experiment [4], 6.05%; in experiment [5], 7.2%; in experiment [6] it was 27.1%.
With `CN(C)C(=S)Oc1cc(Cl)c(S(=O)(=O)F)cc1Cl`, the growth inhibition is 99.5% (active) in experiment [1]; 98.8% (active) in experiment [2]; 99.2% (active) in experiment [3]; 95.8% (active) in experiment [4]; 99.2% (active) in experiment [5]; 99% (active) in experiment [6].
`CC1[N-]C(/C=N/O)NC(C)N1.CC1[N-]C(/C=N/O)NC(C)N1.[Br][Ni+2][Br]` (stereo unspecified): the growth inhibition in experiment [1] was -14.9%; in experiment [2] it was -10%; in experiment [3], -22.3%; in experiment [4] it was -19%; in experiment [5], 0.65%; in experiment [6] it was -15.7%.
As for `CC(C)N=Cc1ccccc1O.CC(C)N=Cc1ccccc1O.[Ni]`, the growth inhibition in experiment [1] is 51.3%; in experiment [2], 1.1%; in experiment [3] it was 48.6%; in experiment [4], -4.45%; in experiment [5] it was 7.05%; in experiment [6], 22.2%.
Consider `O=C(Nc1ccc(S(=O)(=O)F)cc1)c1ccc2ccccc2c1O`, for which the growth inhibition in experiment [1] is 9.85%; in experiment [2] it was 31.8%; in experiment [3], 32.5%; in experiment [4], 2.15%; in experiment [5], 27.9%; in experiment [6] it was 25.4%.
For the compound `O=[N+]([O-])c1cc(S(=O)(=O)O)cc([N+](=O)[O-])c1Cl`, the growth inhibition in experiment [1] was 8.35%; in experiment [2] it was 7%; in experiment [3], 2.85%; in experiment [4], 50.5%; in experiment [5] it was -17%; in experiment [6], 24.8%.
Take `COC1C(O)CC(OC2CC(Oc3cc4cc5c(c(O)c4c(O)c3C)C(=O)[C@@H](OC3CC(OC4CC(OC6CC(C)(O)C(OC(C)=O)C(C)O6)C(O)C(C)O4)C(O)C(C)O3)[C@H]([C@H](OC)C(=O)[C@@H](O)[C@@H](C)O)C5)OC(C)C2OC(C)=O)OC1C` (stereo partly specified): the growth inhibition in experiment [1] is 12.7%; in experiment [2], 24.9%; in experiment [3], 8.15%; in experiment [4], 60.2%; in experiment [5], 7.1%; in experiment [6], 29.2%.
On to `CC#CC(O)(C(=O)OC)c1ccccc1` (stereo unspecified), for which the growth inhibition in experiment [1] was -7.35%; in experiment [2] it was 12.6%; in experiment [3], -20.8%; in experiment [4] it was -23.6%; in experiment [5], -5.1%; in experiment [6] it was -1.9%.

The values above are taken from PubChem BioAssay (NCI).
